Test [1] is described as follows: Cell Viability - N2a (AID 540).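 Further: cells exposed to compound for 40 h at 37 °C; plate controls were DMSO alone for no effect and tamoxifen control for full effect; nearly all actives have a fitted effect of over 45% in size.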 The note with it: N2a mouse neuroblastoma cell viability; activity change, negative = cytotoxicity: at 92.2 µM (top of the series). The procedure, abridged:
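Luminescent ATP signal (CellTiter-Glo, 20 min at room temperature) served as the viability read-out after N2a cells were treated with compounds for 40 hours at 37 °C. Concentration-response data were fitted to the Hill equation for AC50.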

Test [2] in a line: Cell Viability - Renal Proximal Tubule (AID 545). Further: nearly all actives have a fitted effect of over 40% in size. As to conditions: renal proximal tubule cells viability, primary cells of rat origin; at 91.7 µM (top of the series). The procedure, abridged:
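Rat kidney proximal tubule cells, freshly isolated; 1000 cells/well, 5 hr settle, compound 40 hr 37 °C. CellTiter-Glo 20 min RT, luminescence read. AC50 by standard Hill fit.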

Test [3] is described as follows: Cellular Toxicity (caspase-3) Jurkat (AID 655).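 Further: cells exposed to compound for 16 h at 37 °C before reading.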 The note with it: Jurkat caspase-3 activation, luminescence, DMSO = 0%, tamoxifen = 100%; at 92.2 µM (top of the series). The procedure, abridged: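 Luminescent caspase-3/7 readout (aminoluciferin substrate cleavage) in human T-cell leukemia Jurkat cells after 16 hr compound exposure. Concentration-response normalized to DMSO and 100 uM tamoxifen; AC50 by standard Hill equation.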

A short description of test [4]: Cell Viability - LYMP1-003 - Assay at 24 hr (AID 963).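 Further: plate controls were DMSO only for no effect and tetraoctylammonium bromide positive control for full effect.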 The procedure, abridged: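 Cells seeded at 2500/well, 5 hr at 37 C; compounds added; 24 hr at 37 C; CellTiter-Glo added, 30 min room temperature; luminescence read. Decrease in ATP taken as cytotoxicity, AC50 from Hill modelling.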
The nature of test [5]: Cell Viability - LYMP2-004 (AID 966). Further: nearly all actives have a fitted effect of over 65% in size. Further: potency means the concentration at half of the fitted maximal effect.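 On activity change, negative = cytotoxicity: plate controls were DMSO only for no effect and tetraoctylammonium bromide control for full effect.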 In short, it runs like this: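 Cells seeded 2500/well, rested 5 hr at 37 C, dosed across a concentration series, incubated 24 hr at 37 C, then CellTiter-Glo added for 30 min at room temperature and luminescence read. Hill fitting gave AC50.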
Test [6] can be described thus: Cell Viability - LYMP2-005 (AID 967). Further: potency means the concentration at half of the fitted maximal effect. In short, it runs like this:
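Steps: seed 2500 LYMP2-005 cells/well, incubate 5 h at 37 C, add compound, incubate 24 h at 37 C, add CellTiter-Glo, wait 30 min at RT, read luminescence. Concentration-response data fitted to Hill equation for AC50.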

A short description of test [7]: Cell Viability - LYMP2-015 (AID 971).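 Further: 0% = DMSO only and full effect = 92 µM tetraoctylammonium bromide; nearly all actives have a fitted effect of over 55% in size.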 In short, it runs like this: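 Luminescent ATP read-out (CellTiter-Glo) served as the viability measure after lymphoblastoid cells were exposed to compounds for 24 hours at 37 C. Concentration-response data were fitted with the Hill equation to give AC50.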
Test [8] is described as follows: Cell Viability - LYMP2-019 (AID 973). Further: nearly all actives have a fitted effect of over 55% in size. Further: potency means the concentration at half of the fitted maximal effect.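 On activity change, negative = cytotoxicity: 0% = DMSO alone and full effect = 92 µM tetraoctylammonium bromide.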 In short, it runs like this: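 Luminescent ATP read-out (CellTiter-Glo, 30 min room temperature) served as the viability measure after 24 hr treatment of lymphoblastoid cells at 37 C. Concentration-response data were fitted to the Hill equation for AC50.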
Test [9] is described as follows: Cell Viability - LYMP2-021 (AID 974).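 Further: compound exposure lasts 24 hours at 37 °C; nearly all actives have a fitted effect of over 55% in size.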 Further: potency means the concentration at half of the fitted maximal effect. On activity change, negative = cytotoxicity: on the % scale 0 is the no-effect control and ±100 the full control effect. The procedure, abridged: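 Plate 2500 lymphoblastoid cells per well and incubate 5 hr at 37 C. Add compounds over a concentration range and incubate 24 hr at 37 C. Add CellTiter-Glo, wait 30 min at room temperature, read luminescence.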
Test [10] in a line: Cell Viability - LYMP2-023 (AID 975). Further: nearly all actives have a fitted effect of over 55% in size. Further: potency means the concentration at half of the fitted maximal effect.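 On activity change, negative = cytotoxicity: cellular ATP measured by luciferase luminescence as viability proxy; plate controls were DMSO only for no effect and 92 µM tetraoctylammonium bromide control for full effect.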 The procedure, abridged: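 2500 cells/well, 5 hr 37 C; cpd 24 hr 37 C; CellTiter-Glo, 30 min RT; luminescence. qHTS conc-response, Hill fit -> AC50. Pos ctrl tetraoctylammonium bromide.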
Test [11] can be described thus: Cell Viability - LYMP2-025 (AID 976). Further: potency means the concentration at half of the fitted maximal effect.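 On activity change, negative = cytotoxicity: plate controls were DMSO only for no effect and tetraoctylammonium bromide control for full effect.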 In short, it runs like this: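 Seed 2500 LYMP2-025 cells/well; 5 hr at 37 C; add compound; 24 hr at 37 C; add CellTiter-Glo; 30 min RT; read luminescence. AC50 from Hill-modelled concentration-response.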
Test [12] in a line: Cell Viability - LYMP2-002 (AID 977).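 Further: compound exposure lasted 24 h at 37 °C; plate controls were DMSO only for no effect and 92 µM tetraoctylammonium bromide for full effect.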 The procedure, abridged:
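Human lymphoblastoid LYMP2-002 cells, 2500 per well, exposed to compounds for 24 h at 37 C in complete medium; viability read as intracellular ATP by CellTiter-Glo luminescence, AC50 from Hill fits.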

Test [13] in a line: Cell Viability - LYMP2-006 (AID 978). Further: on the % scale 0 is the no-effect control and ±100 the full control effect; nearly all actives have a fitted effect of over 60% in size. In short, it runs like this:
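qHTS, 1536-well; 2500 cells/well, 5 hr 37 C; cpd 24 hr 37 C; CellTiter-Glo 30 min RT; luminescence. Tetraoctylammonium bromide pos. ctrl. AC50 via Hill eqn.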

Test [14] is described as follows: Cell Viability - LYMP2-008 (AID 980). Further: nearly all actives have a fitted effect of over 60% in size. Further: potency means the concentration at half of the fitted maximal effect. On activity change, negative = cytotoxicity: on the % scale 0 is the no-effect control and ±100 the full control effect. In short, it runs like this: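 qHTS, human lymphoblastoid line, 2500 cells/well; 5 hr preincubation, 24 hr compound, 37 C. CellTiter-Glo ATP luminescence. AC50 via Hill equation. Tetraoctylammonium bromide positive control.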
The nature of test [15]: Cell Viability - LYMP2-026 (AID 989). Further: nearly all actives have a fitted effect of over 50% in size. Further: potency means the concentration at half of the fitted maximal effect. In short, it runs like this: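 Luminescent ATP signal (CellTiter-Glo, 30 min room temperature) measures viable lymphoblastoid cells after 24 hr compound treatment at 37 C. Decreased ATP reflects acute toxicity; AC50 values come from Hill-equation modeling.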
Test [16] is described as follows: Cell Viability - LYMP1-002 - Assay at 24 hr (AID 993). Further: potency means the concentration at half of the fitted maximal effect. On activity change, negative = cytotoxicity: on the % scale 0 is the no-effect control and ±100 the full control effect. In short, it runs like this: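 Cells plated 2500/well, 5 hr 37 C; compounds added, 24 hr 37 C; CellTiter-Glo added, 30 min RT; luminescence read. Tetraoctylammonium bromide positive control. Hill-equation AC50.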
The nature of test [17]: Cell Viability - LYMP1-002 - Assay at 40 hr (AID 994). Further: nearly all actives have a fitted effect of over 60% in size. Further: potency means the concentration at half of the fitted maximal effect. In short, it runs like this: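 Luminescent ATP signal served as the viability readout, with decreases taken as toxicity. Cells were treated with compounds across a concentration range for 40 hours at 37 C, and AC50 values came from standard Hill modeling.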
Test [18] deals with Retinoic acid receptor RXR-alpha (Homo sapiens) (UniProt P19793). The test can be described thus: qHTS assay for small molecule antagonists of retinoid X receptor alpha signaling (AID 588546; active means well fitted inhibition curve with a large enough effect in the signal ratio, with a control signal flat, not every such curve was filed as active; the % refers to the signal ratio; further: on the % scale 0 is the no-effect control and ±100 the full control effect). As to conditions: HEK293T RXRa-UAS-bla, beta-lactamase ratio, antagonist mode. In short, it runs like this: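 Beta-lactamase reporter inhibition, read as CCF4 fluorescence ratio (ex 405, em 460/530 nm) after 2 h at RT. HEK293T UAS-bla cells, 2500/well, were stimulated with 9-cis-RA at 500 or 100 nM final alongside test compound for 18 h at 37 C.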
Retinoic acid receptor RXR-alpha (Homo sapiens), sequence (P19793 whole entry, looked up): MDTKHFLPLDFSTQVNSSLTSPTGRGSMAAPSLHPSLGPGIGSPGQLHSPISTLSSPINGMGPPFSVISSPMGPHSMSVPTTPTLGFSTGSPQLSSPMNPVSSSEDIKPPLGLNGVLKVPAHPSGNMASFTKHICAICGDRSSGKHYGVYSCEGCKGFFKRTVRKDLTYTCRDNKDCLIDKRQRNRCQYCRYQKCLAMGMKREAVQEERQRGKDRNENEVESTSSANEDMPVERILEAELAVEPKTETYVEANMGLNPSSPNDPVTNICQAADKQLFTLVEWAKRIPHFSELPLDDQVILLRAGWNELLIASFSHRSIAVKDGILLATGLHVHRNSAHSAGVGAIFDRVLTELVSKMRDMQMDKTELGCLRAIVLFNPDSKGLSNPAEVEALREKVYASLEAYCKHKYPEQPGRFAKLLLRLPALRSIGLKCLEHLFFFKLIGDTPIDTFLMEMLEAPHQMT
Background: qHTS replaces the single test concentration by a dilution series.

Test [19] is described as follows: qHTS assay for small molecule agonists of the antioxidant response element (ARE) signaling pathway measured by Nrf2-dependant transcriptional activity - cell viability counter screen (AID 720653; active means well fitted curve in the direction sought with a large enough effect in the repeat runs; an effect the other way counts as inactive or inconclusive; further: potency means the concentration at half of the fitted maximal effect). As to conditions: ARE-bla HepG2 viability, CellTiter-Glo ATP luminescence, 16 h; max response: active compounds read low. In short, it runs like this:
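ARE-bla HepG2 cells treated with compounds for 16 h at 37C; this counter screen measures viability as intracellular ATP by CellTiter-Glo luminescence after 30 min at room temperature.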

The nature of test [20]: qHTS assay for cell viability of the p53RE-bla HCT-116 cell line (AID 743292). In short, it runs like this: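 Viability of compound-treated p53RE-bla HCT-116 cells is taken from ATP-dependent luciferase luminescence. Treatment lasts 16 h at 37 C after a 5 h settling period; detection follows 30 min at room temperature.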

Molecules are shown by their SMILES. “And” between values parts separate entries of the source, which are not always exact repeats. Equal values may be shown once. A number with no mark means an inactive call. Records with an inconclusive call do not appear. The source made the active and inactive calls. Unless noted, the call rests on the fitted dose curve; in most records, active means well fitted curve in the direction sought with a large enough effect; inconclusive means small, poorly fitted or top-dose-only effect, or another doubt; inactive means no such curve, though single readings can be large; an effect the other way counts as inactive or inconclusive.

Take `C=Cc1ccccc1Cl`: the activity change, negative = cytotoxicity in test [1] was 1.46%; in test [2] it was -4.37%. Also, the caspase-3 activation in test [3] was -1.24%. In addition, the Potency entry in test [4], in test [5], in [6], in [7], in test [8] and in test [9] was “inactive” each time. Also, the Potency entry in test [10], in test [11], in test [12], in test [13], in test [14] and in test [15] was “inactive” throughout. Further, the Potency entry in test [16], in test [17] and in [20] was “inactive” each time. Moreover, the max response in test [18] is -6.96%; in [19], -2.6%.

With `COC(=O)CCCCC(=O)OC`, the activity change, negative = cytotoxicity in test [1] is 4.03%; in test [2], 5.83%. The caspase-3 activation in [3] is 2.55%. In addition, the Potency entry in test [4], in test [6], in test [7], in test [8], in test [9] and in test [10] was “inactive” each time. In addition, the Potency entry in test [11], in [12], in [13], in test [14], in test [15] and in test [16] was “inactive” each time. Moreover, the Potency entry in test [17] and in [20] was “inactive” in each case. Moreover, the max response in test [18] was -2.55% and -9.27% and -5.71%; in [19], -2.58% and 2.67% and 6.18%.

With `CC(C)=CCCC(C)CCO` (stereo unspecified), the activity change, negative = cytotoxicity was -9.36% in test [1] and -2.53% in [2]. Further, the caspase-3 activation in test [3] was 2.37%. Besides, the Potency result in [4], in test [5], in test [6], in test [7], in test [8] and in [9] was “inactive” each time. In addition, the Potency result in test [10], in test [11], in [12], in [13], in test [14] and in test [15] was “inactive” throughout. Also, the Potency entry in test [16], in test [17] and in test [20] was “inactive” throughout. Also, the max response in [18] is -7.24% and 2.51%; in test [19], -2.24% and -1.77%.

Regarding `NC1=NC(S)C2N=CN=C2N1` (stereo unspecified), the Potency in [5] was 7.94 µM (active); in [6], 12.6 µM (active); in [8], 10 µM (active); in test [9], 15.8 µM (active); in test [10], 10 µM (active); in test [11], 3.16 µM (active). The Potency in test [14] is 3.16 µM (active); in [15], 12.6 µM (active); in test [16], 10 µM (active); in [17], 2 µM (active); in test [19], 5.01 µM (active). For the same compound, in test [18], the max response was 2.23%.

Regarding `CC1(C)CC(N=C=O)CC(C)(CN=C=O)C1` (stereo unspecified), the activity change, negative = cytotoxicity was 6.51% in test [1] and 13.5% in test [2]. Besides, the caspase-3 activation in test [3] is 0.941%. Further, the Potency entry in test [4], in test [5], in test [6], in test [7], in test [8] and in [9] was “inactive” in each case. The Potency entry in test [10], in test [11], in [12], in [13], in [14] and in test [15] was “inactive” in each case. Moreover, the Potency result in test [16], in test [17] and in test [20] was “inactive” throughout. Further, the max response is 12.5% and -8% in test [18]; 6.59% and -15.1% in [19].

Source of the values: PubChem BioAssay (NCATS).
